High-throughput results deposited in PubChem BioAssay by National Center for Advancing Translational Sciences (NCATS).
Hits are enriched below; roughly 2% of the tested compounds scored in any of these assays.
FUS yeast rescue = rescues growth of FUS-expressing yeast; Potency, µM (titrated, usually from 76.6 µM), most hits filed as activators; S. cerevisiae FUS-expressing, growth rescue, OD600, 24 h; AID 1347120; 0.24% of 390,000 active;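 also: potency is read from the fitted curve at half-maximal effect; plate controls were DMSO vehicle for no effect and reference control for full effect; nearly all actives have a fitted effect of over 55% in size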
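Compound concentration series was pinned onto galactose-induced FUS-expressing yeast seeded at OD 0.005. Plates sat 24hr at 30C; absorbance at 600 nm gave growth. DMSO served as background control.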
Abeta yeast res = compounds reversing amyloid beta toxicity in yeast | yeast expressing A-beta42, growth rescue, OD600, 48 h; response scale: 0% DMSO, 100% iron-clioquinol control | Potency, µM (series often up to 46.1 µM), usual class: activators | 0.063% of 410,000 active | AID 1347071; also: potency is read from the fitted curve at half-maximal effect; nearly all actives have a fitted effect of over 55% in size
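Yeast growth medium received pinned compounds, then yeast cells expressing toxic A-beta were added; plates incubated at 30 C for 48 hr. Growth read as absorbance at 600 nm, normalized to DMSO and equimolar FeCl3 plus clioquinol controls.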
aSyn rescue = alpha-synuclein toxicity inhibition in yeast; 0.14% of 370,000 active; Yeast expressing alpha-synuclein, growth rescue, BacTiter-Glo, 24 h; Potency, µM (highest dose often 46.1 µM), inactives show at the top dose growth rescue (activation), usual class: activators; also: potency is read from the fitted curve at half-maximal effect; % of control where 0% means no effect; nearly all actives have a fitted effect of over 65% in size
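Rescue of yeast growth: cells expressing toxic alpha-synuclein, induced in galactose at OD600 0.02, incubated with compound 24 h at 30 C. ATP luminescence quantified growth; inhibitors of toxicity appear as activators.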
mIDH1 inhibitor = inhibitors of human mutant IDH1 R132H | Potency, µM (doses to about 76.6 µM), inactives show top-dose activity change, negative = inhibition, most hits filed as inhibitors | O75874 | IDH1-R132H enzyme, NADPH consumption, diaphorase/resazurin fluorescence | 0.093% of 390,000 active; also: potency is read from the fitted curve at half-maximal effect; % is scaled to controls: 0 for no effect and ±100 for the full control effect; nearly all actives have a fitted effect of over 65% in size
Target sequence (O75874 whole entry R132H, stated change not applied): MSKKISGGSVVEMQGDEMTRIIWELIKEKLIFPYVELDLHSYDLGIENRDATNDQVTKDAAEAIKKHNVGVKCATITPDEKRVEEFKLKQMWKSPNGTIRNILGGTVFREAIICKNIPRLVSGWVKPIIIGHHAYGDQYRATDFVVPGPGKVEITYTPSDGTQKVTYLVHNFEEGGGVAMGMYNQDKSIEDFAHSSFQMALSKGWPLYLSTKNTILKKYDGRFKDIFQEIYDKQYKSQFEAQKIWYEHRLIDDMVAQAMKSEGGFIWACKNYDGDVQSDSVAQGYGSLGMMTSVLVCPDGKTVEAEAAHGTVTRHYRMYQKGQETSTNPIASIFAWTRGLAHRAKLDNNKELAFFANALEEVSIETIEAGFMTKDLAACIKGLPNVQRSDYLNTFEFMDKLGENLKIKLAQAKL
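IDH1-R132H (0.5 ug/mL) preincubated 30 min with compound, then NADPH (0.016 mM) and alpha-KG (2 mM) added; 80 min at RT, pH 7.5. Remaining NADPH coupled via diaphorase/resazurin to fluorescence (540/590 nm); concentration-response curves normalized to no-enzyme control.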
TDP-43 yeast inh = TDP-43 toxicity inhibition in yeast; TDP-43 expressing yeast growth rescue, BacTiter-Glo, 24 h; Potency, µM (doses to about 46.1 µM), inactives show at the top dose growth rescue (activation), actives largely listed as activators; 1.8% of 410,000 active; AID 652104; also: potency is read from the fitted curve at half-maximal effect; % of control where 0% means no effect; nearly all actives have a fitted effect of over 50% in size
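Yeast expressing TDP-43 (pregrown in raffinose, seeded at OD600=0.02 in galactose medium) exposed to compounds 24 hr at 30 deg C. Growth read by BacTiter-Glo luminescence; rescue of toxicity appears as increased signal.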
LDHA inh = inhibitors of human lactate dehydrogenase A. P00338. purified LDHA, NADH/diaphorase-resazurin fluorescence; hits give low values. activity change, % (values are at about 110 or 230 µM). 0.15% of 480,000 active. AID 1347041; in the data active = activity change below about -30%; inconclusive = mostly about -25% to -30%;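 also: plate controls were DMSO wells for no effect and wells without enzyme for full effect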
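LDH5 2 nM; NADH 0.06 mM, pyruvate 0.2 mM; 200 mM Tris pH 7.4, EDTA, Tween-20; 5 min RT. Detection: diaphorase 0.133 mg/mL + resazurin 37 µM, fluorescence ex540/em590 at 0 and 20 min; normalized to enzyme-free and DMSO wells.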
Starred values were filed as active, the others as inactive; i = inactive; ? = inconclusive; . = not tested or not shown; ! = repeats disagree; [ ] = another dose, or the depositor's remark. Unless noted, calls follow the shape of the dose curve; as a rule, active = well fitted curve in the direction sought with a large enough effect; inconclusive = small, poorly fitted or top-dose-only effect, or another doubt; inactive = no such curve, though single readings can be large; an effect the other way counts as inactive or inconclusive.

SMILES	FUS yeast rescue	Abeta yeast res	aSyn rescue	mIDH1 inhibitor	TDP-43 yeast inh	LDHA inh
Cc1ccc2nc3sc(C(=O)NC4CCC(O)CC4)cc3cc2c1 (stereo not given)	.	.	.	.	.	12
Cc1ccc(C2Nc3cccc4cccc(c34)N2)s1	.	i	-10%	14%	10µM*	19
O=C(NC1CCCCC1)c1ccc(-c2ccccc2F)o1	.	i	1%	17%	13µM*	-4
Nc1nc(Cl)ccc1[N+](=O)[O-]	.	.	.	.	.	2
CCc1ccc2nc(N(Cc3cccnc3)C(=O)c3cccs3)sc2c1	i	i	.	25%	32µM*	-3
Fc1ccc(CNC(=S)Nc2ccccc2)cc1	.	.	.	.	.	3
COc1ccccc1-c1cc(C(=O)N2CCN(c3ccccc3OC)CC2)no1	i	i	19%	1%	18µM*	-1
Nc1ccc(N2CCN(c3ncc(C(F)(F)F)cc3Cl)CC2)c(C(F)(F)F)c1	i	i	-57%	24%	20µM*	14
Cc1ccccc1Nc1nc(CSc2nnnn2C2CC2)cs1	.	.	.	.	.	6
CN1CCCN(C(=O)Cc2c(Cl)cccc2Cl)c2nc3ccccc3nc21	i	i	8%	4%	22µM*	-5
COC(=O)c1cc(NC(=O)c2cnn3cccnc23)cc(C)c1C	.	.	.	.	.	-10
Cc1cc(-c2ccc(S(=O)(=O)Nc3ccc(Cl)cc3C)cc2)on1	i	i	.	10%	16µM*	-4
Cc1nn(C)c(Nc2ccc(Br)cc2)c1Br	i	?	?	3%	18µM*	-2
O=C(c1cnc(Cl)c(Cl)c1)N1CCC(Cc2ccccc2)CC1	i	i	10%	1%	13µM*	-6
CCc1nnc(NC(=O)c2nc(SCc3ccccc3F)ncc2Cl)s1	i	i	.	2%	18µM*	-4
COc1ccc(CN2C(=O)c3ccccc3C2=O)cc1C(=O)Nc1ccccc1N1CCOCC1	i	i	?	10%	18µM*	-3
Cc1ccc(-c2nc3n(n2)C(c2ccccc2C)C=C(c2ccc(Cl)cc2)N3)cc1 (stereo not given)	i	i	.	6%	-1%	2
Nc1nc(-c2ccc(Br)s2)c(Br)s1	i	i	4%	3%	11µM*	-5
CNC(=O)c1ccccc1Nc1ccc(SC(F)F)cc1	i	i	-29%	4%	22µM*	-1
O=C(Cc1ccc2c(c1)OCO2)N1CCC(n2nc(-c3ccccc3)oc2=O)CC1	i	.	.	.	.	.
COc1ccc(C(C)=O)cc1CSc1nnc(Nc2ccc(C)cc2C)s1	i	i	?	6%	20µM*	-6
CC1=NN(/C(=N\c2nnc(C)s2)Nc2ccccc2)[C@H](c2cccc3ccccc23)S1	?	i	3%	0%	?	3
COC(=O)Cc1cc(=O)n(-c2nc3ccccc3[nH]2)[nH]1	?	i	5%	0%	-21%	-40*
CCOC(=O)C1C(=O)C=C(/C=C/c2ccco2)CC1c1ccccc1 (stereo not given)	.	.	.	.	.	-23
CCc1ccc(OC)c(-c2csc(N)n2)c1	i	i	-23%	11%	16%	-2
SMILES	FUS yeast rescue	Abeta yeast res	aSyn rescue	mIDH1 inhibitor	TDP-43 yeast inh	LDHA inh
COC(=O)[C@]1(Cc2ccccc2)N[C@H](c2ccc(-c3cccc(Cl)c3)c(OC)c2)[C@@H]2C(=O)N(C)C(=O)[C@@H]21	14µM*	i	3%	16%	15%	-2
O=C(Nc1nc(-c2cccs2)c(-c2cccs2)s1)C1CCCC1	.	i	-5%	5%	14µM*	-3
CCCSc1nnc(Sc2nnnn2-c2ccccc2)s1	i	i	0%	0%	18µM*	-13
O=C(COc1cc(O)c2c(=O)cc(-c3ccccc3)oc2c1)NCc1ccc(F)cc1	.	.	.	.	.	5
CC(=O)C1=CCC2C3CC=C4CC(O)CCC4(C)C3CCC12C (stereo not given)	.	.	.	.	.	-4
Cc1ccc(OCC(=O)NC2CCCC2)c(C)c1	i	i	9%	4%	11%	-1
COc1cccc(-c2nc(SCC(=O)Nc3ccc4c(c3)OCO4)c(-c3ccccc3)[nH]2)c1	?	i	.	0%	22µM*	-3
O=C(c1ccccc1F)N1CCN(c2cnn(-c3cccc(Cl)c3)c(=O)c2Cl)CC1	i	i	-3%	-2%	20µM*	-6
O=c1[nH]nc(-c2ccc(N3CCCCC3)c([N+](=O)[O-])c2)c2ccccc12	.	.	.	.	.	-2
Cc1nc2cc(NC(C)c3nc(C(C)C)no3)ccc2o1 (stereo not given)	.	.	.	.	.	78
COc1ccc(S(=O)(=O)Nc2ccc3ccccc3c2)cc1C	i	i	22µM*	1%	?	4
Cc1cc(/C=N/O)c(C)n1-c1ccc(Br)cc1	i	i	8%	6%	14%	-6
O=C1c2ccccc2NC(c2cc3ccccc3[nH]c2=O)N1C1CC1 (stereo not given)	.	.	.	.	.	1
O=C(C1=C(O)C(=O)N(CCc2ccccc2)C1c1ccncc1)c1ccco1 (stereo not given)	.	.	.	.	.	-25
Cc1ccc(-n2c(C)nc3c(cnn3-c3ccccc3Cl)c2=O)cc1C	i	i	0%	1%	11µM*	-6
Cn1c(COc2cc(Cl)ccc2Cl)n[nH]c1=S	.	.	.	.	.	17
CC(=O)Nc1cccc(Oc2nc(NC(C)C)nc3cc(-c4ccccc4)sc23)c1	?	i	1%	.	25µM*	-7
CCOC(=O)c1sc(CC(=O)Nc2ccc(C)cc2C)nc1C	.	.	.	.	.	1
Cc1cc(C)c(NC(=O)c2sc3nc4c(cc3c2N)C(=O)CC(C)(C)C4)c(C)c1	?	i	-2%	-2%	20µM*	-1
COCCNc1nc(Oc2cccc(NC(C)=O)c2)c2sc(-c3ccccc3)cc2n1	i	i	4%	.	34%	-7
CCOP(=O)(OCC)c1nc(Cc2ccccc2)oc1NCc1ccc2c(c1)OCO2	.	.	.	.	.	9
CN(C)C(=O)c1cccc(-c2cccc(-c3nc(C(=O)NCc4ccccc4)cc4c3[C@H](CCO)N(S(=O)C(C)(C)C)C4)c2)c1 (stereo not given in full)	i	i	-1%	.	16%	2
O=C1ON=C(c2ccc(Cl)c([N+](=O)[O-])c2)/C1=C/c1cccc([N+](=O)[O-])c1O	i	i	-1%[1.84 µM]	-14%	8%	-31*
Cc1onc(C(=O)N2CCN(c3ccccc3)CC2)c1[N+](=O)[O-]	i	i	-3%	-7%	?	-3
COC(=O)[C@]12C[C@H](CC(=O)NCCc3ccccc3OC)C(=O)N(Cc3cccc4ccccc34)C1=C[C@H](C(C)(C)C)O[C@@H]2C	14µM*	.	.	.	.	.
O=C(CCS(=O)(=O)c1nc(-c2cccs2)cc(C(F)(F)F)n1)Nc1ccc(Br)cc1	i	i	.	-1%	?	-4
